Screening results as filed in PubChem BioAssay.
This is a sample that favours compounds with a hit; in the whole collection about 3% have one here.
Vc quorum ag = inducers of Vibrio cholerae quorum light production without autoinducers; V. cholerae BH1578 lux reporter, luminescence, 6 h; activation, % at 18.7 µM; 0.16% of 350,000 active; AID 588436; in the data active = activation mostly above about 9.7%, no sharp cut-off; inconclusive = no clear call, values can overlap the other calls; inactive = mostly below about 3.7%
GDH-TPI counter = GDH-TPI coupled enzyme inhibition counter-screen; GDH-TPI coupled enzyme counterscreen, NADH absorbance; inhibition, % at 4.8 µM; AID 588335; 1.2% of 360,000 active; in the data active = inhibition above about 30%
BioA inh-1 = inhibitors of Mycobacterium tuberculosis BioA enzyme. purified M. tuberculosis BioA enzyme, plate reader. inhibition, % at 9.99 µM. 0.096% of 360,000 active. AID 602481; in the data active = inhibition above about 40%; inconclusive = no clear call, values can overlap the other calls
Mtb FBA inh = inhibits M. tuberculosis FBA enzyme. P9WQA3. purified M. tuberculosis FBA, fluorescence read-out. inhibition, % at 1 µM. 2.3% of 360,000 active; in the data active = inhibition above about 27%
Target sequence (P9WQA3 whole entry, looked up): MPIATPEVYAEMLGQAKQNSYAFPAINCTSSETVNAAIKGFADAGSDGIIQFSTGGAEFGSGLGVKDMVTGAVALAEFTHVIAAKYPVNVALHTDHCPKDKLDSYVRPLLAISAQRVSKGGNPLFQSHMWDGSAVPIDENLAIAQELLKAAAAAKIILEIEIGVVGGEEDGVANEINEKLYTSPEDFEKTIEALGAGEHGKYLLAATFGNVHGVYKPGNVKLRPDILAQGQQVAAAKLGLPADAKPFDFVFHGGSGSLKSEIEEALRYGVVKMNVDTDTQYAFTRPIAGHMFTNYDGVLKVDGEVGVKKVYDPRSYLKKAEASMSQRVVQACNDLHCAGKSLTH
BioA inh-2 = inhibitors of Mycobacterium tuberculosis BioA enzyme; max activity, %; purified BioA enzyme, plate reader, dose response; 310 tested, under 10 active; AID 651679; shares compounds with BioA inh-1;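 note: top concentration of the dilution series was 10 µM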
HepG2 cytotox = HepG2 viability loss | shares compounds with BioA inh-1 | HepG2 cytotoxicity, plate reader | max activity, % | 310 tested, under 10 active
NIH3T3 tox 5 = kills NIH3T3 cells; AID 651900; NIH3T3 cytotoxicity, plate reader; 310 tested, under 10 active; shares compounds with BioA inh-1; activity change, negative = cytotoxicity, % at 26 µM
Numbers stand for hits; - = inactive; ? = inconclusive; . = no result shown. Unless noted, the rule behind the calls is not given here.

SMILES | Vc quorum ag | GDH-TPI counter | BioA inh-1 | Mtb FBA inh | BioA inh-2 | HepG2 cytotox | NIH3T3 tox 5
COc1ccc(Cn2ccc(=O)c(Cc3c(Cl)cccc3Cl)c2C)cc1 | - | - | 43.0 | - | - | ? | ?
Cc1ccc(NCc2nnc(SCC(=O)N3CCc4ccccc43)n2C)cc1 | - | - | 46.7 | - | - | - | -
Cc1nc(-c2cccnc2)sc1C(=O)Nc1cccc(C(F)(F)F)c1 | - | - | 50 | - | - | ? | -
COc1ccccc1-c1ccc2n(c1=O)C[C@@H]1[C@@H](CO)[C@H](C(=O)N3CCCCC3)[C@H]2N1CC1CC1 | . | . | - | . | . | . | .
Cn1nnc2cc(C(=O)Nc3cccnc3)ccc21 | . | - | 54.9 | - | - | - | -
Cc1cc(C(=O)NC2CC(C)(C)Cc3c2cnn3-c2cccc(F)c2)nn1C (stereo unspecified) | - | - | 68.7 | - | - | - | -
C[C@@H]1CN([C@H](C)CO)C(=O)Cc2cc(NC(=O)Cn3cnnn3)ccc2O[C@H]1CN(C)Cc1ccc2c(c1)OCO2 | . | . | 63 | . | - | - | -
CC(=O)N1CC[C@@H]2[C@@H](CO)N(C)c3ccc(-c4ccccc4)cc3[C@@H]21 | . | . | 42.5 | . | - | - | -
CC(=O)N1[C@@H]2c3ccc(-c4cccnc4)c(=O)n3C[C@@H]2[C@@H](CO)[C@@H]1C(=O)NCc1ccccc1Cl | . | . | 85.4 | . | - | - | -
COc1ccc(-c2n[nH]c3c2CN(C(=O)c2ccc(OC)c(OC)c2)CC3)cc1 | - | - | 86 | - | - | - | -
COc1ccc(-c2ccc3c(c2)C2CC3CCN2)cc1 (stereo unspecified) | - | - | 86 | - | - | - | -
CN1c2ccc(-c3cccc(F)c3)cc2[C@H]2[C@H](CCN2C(=O)c2ccc3c(c2)OCO3)[C@H]1CO | . | . | 98.7 | . | - | - | -
C[C@@H]1CN([C@H](C)CO)C(=O)Cc2cc(N(C)C)ccc2O[C@H]1CN(C)C(=O)Nc1cccc2ccccc12 | . | . | - | . | . | . | .
C[C@H]1CN([C@@H](C)CO)C(=O)c2cc(NC(=O)C3CC3)ccc2O[C@@H]1CN(C)CC1CCCCC1 | . | . | - | . | . | . | .
CCCCN1C(=O)c2ccc(C(=O)Nc3cccnc3)cc2C1=O | - | - | 81.7 | - | - | - | -
C[C@@H]1CN([C@H](C)CO)C(=O)Cc2cc(NS(=O)(=O)c3cccs3)ccc2O[C@H]1CN(C)CC1CC1 | . | . | - | . | . | . | .
COc1ccc([N+](=O)[O-])cc1C(=O)NC1CCN(Cc2ccccc2)CC1 | - | - | 79.2 | - | - | - | -
O=C(c1cccc(F)c1)N1CC[C@@H]2[C@@H](CO)Nc3ccc(-c4cccc(F)c4)cc3[C@@H]21 | . | . | 98 | . | - | - | -
O=c1cc(-c2ccco2)oc2ccc(Cl)cc12 | - | - | - | - | . | . | .
O=C(c1ccccc1F)N1CC[C@@H]2[C@H]1c1cc(Br)ccc1N[C@@H]2CO | . | . | 49 | . | - | - | -
COc1ccc(C(=O)Nc2ccc(Cn3ccnc3)cc2)cc1OC | - | - | 44.2 | - | - | - | -
CN1c2ccc(-c3cccc(F)c3)cc2[C@H]2[C@H](CCN2C(=O)c2ccncc2)[C@H]1CO | . | . | 95.0 | . | - | - | -
CC(=O)N(C)C[C@H]1Oc2ncc(C#CCc3ccccc3)cc2C(=O)N([C@@H](C)CO)C[C@@H]1C | . | . | - | . | . | . | .
C[C@@H]1CN([C@@H](C)CO)C(=O)c2cc(NS(=O)(=O)c3ccc(Cl)cc3)ccc2O[C@@H](C)CCCCO[C@H]1CN(C)S(=O)(=O)c1cn(C)cn1 | . | . | - | . | . | . | .
O=C(Nc1ccc2snnc2c1)N1CCOCC1 | . | - | 65.1 | - | - | - | -
SMILES | Vc quorum ag | GDH-TPI counter | BioA inh-1 | Mtb FBA inh | BioA inh-2 | HepG2 cytotox | NIH3T3 tox 5
COc1ccc(/C=C/C(=O)Nc2ccc3c(c2)CCC3)cc1OC | - | - | - | - | . | . | .
COc1ccc(C2c3c(oc4ccc(Cl)cc4c3=O)C(=O)N2CCN2CCOCC2)cc1 (stereo unspecified) | - | - | 72.5 | - | - | - | -
CCc1nn(CCCC(=O)N(C)Cc2ccccc2)c(=O)c2cc3occc3n12 | - | - | 49.8 | - | - | - | -
CO[C@@H]1CN(C)C(=O)c2cc(NC(=O)c3cnccn3)ccc2OC[C@H](C)N(C)C[C@H]1C | . | . | - | . | . | . | .
Cc1noc(C)c1S(=O)(=O)Nc1ccc2c(c1)CC(=O)N([C@@H](C)CO)C[C@H](C)[C@@H](CN(C)C(=O)Nc1ccc(F)cc1)O2 | . | . | - | . | . | . | .
CN1CCN(c2ncnc3c2[nH]c2ccc(F)cc23)CC1 | - | - | 70 | - | - | - | -
COc1ccccc1[C@@H]1C(c2cccc(C)c2)=NN(c2ccc(Br)cc2)[C@H]1C(=O)N1CCOC1=O | - | - | - | - | . | . | .
CCOC(=O)c1ccc(COC(=O)c2cc3ccccc3oc2=O)o1 | - | - | - | - | . | . | .
CCS(=O)(=O)Nc1ccc2c(c1)C(=O)N(C)[C@@H]1CC[C@H](CC(=O)NCCOC)O[C@@H]1CO2 | . | . | - | . | . | . | .
O=C(Nc1ccc(Cl)c(-c2nc3ccccc3[nH]2)c1)c1cccnc1 | - | - | 64.3 | - | - | - | -
COc1cc2c(cc1NC(=O)c1cccnc1)CCCC2 | - | - | 55.9 | - | - | - | -
O=C(C[C@H]1CC[C@@H]2[C@H](COC[C@@H](O)CN2CCc2ccccc2)O1)NCc1ccc(F)cc1 | . | . | - | . | . | . | .
O=C(C[C@@H]1CC[C@H]2[C@@H](COC[C@@H](O)CN2S(=O)(=O)c2cccc(Cl)c2)O1)Nc1ccc(-c2ccccc2)cc1 | . | . | - | . | . | . | .
O=C(C[C@H]1C=C[C@H](NC(=O)c2ccccc2)[C@@H](CO)O1)Nc1ccc(-c2ccccc2)cc1 | . | . | - | . | . | . | .
COc1ccc(C(=O)Nc2cccnc2)cc1OC | . | - | 56.7 | - | - | - | -
CCCN1[C@@H]2c3ccc(-c4ccc(F)cc4)c(=O)n3C[C@@H]2[C@@H](CO)[C@@H]1C(=O)N[C@@H](C)c1ccccc1 | . | . | - | . | . | . | .
C[C@@H]1CN([C@H](C)CO)C(=O)Cc2cc(NC(=O)c3ccncc3)ccc2O[C@@H]1CN(C)C(=O)NC1CCCCC1 | . | . | - | . | . | . | .
Cc1nc2nc(SCC(=O)NCCCN3CCOCC3)nn2c(C)c1Cc1ccccc1 | - | - | 47 | - | - | - | -
COc1cccc(CNC(=O)C[C@H]2C=C[C@H](NC(=O)C3CCC3)[C@H](CO)O2)c1 | . | . | - | . | . | . | .
N#C[C@H]1[C@@H](c2ccccc2)[C@@H](CO)N1C(=O)Nc1cccc(F)c1 | . | . | 77 | . | - | - | -
CN(CC(=O)Nc1ccccc1Br)C(=O)c1n[nH]c2ccccc12 | - | - | . | - | . | . | .
C[C@@H]1CN([C@@H](C)CO)C(=O)Cc2cc(NC(=O)Cn3cnnn3)ccc2O[C@H]1CN(C)Cc1ccc2c(c1)OCO2 | . | . | 56 | . | - | - | -
O=C(Nc1nccs1)c1cccnc1Cl | - | - | . | - | . | . | .
O=C(N/N=C\c1ccc(OC(=O)c2ccco2)cc1)c1ccc(Cl)cc1 | - | - | . | - | . | . | .
COc1ccc(C(=O)C2CCCN(C(=O)c3ccc(C(C)=O)s3)C2)c(C)c1 (stereo unspecified) | - | - | 64 | - | - | - | -
O=C(C[C@H]1CC[C@@H](NC(=O)C2CC2)[C@H](CO)O1)NCc1ccccc1Cl | . | . | - | . | . | . | .
CC(=O)c1c(C)[nH]c(C(=O)Nc2cccnc2)c1C | - | - | 58.0 | - | - | - | -
CCOCCCNC(=O)CSc1nc2nc(C)c(Cc3ccccc3)c(C)n2n1 | - | - | 76 | - | - | - | -
